Screening results: PubChem BioAssay, National Center for Advancing Translational Sciences (NCATS)
A selection: hits, their analogues and other compounds. The true share with any hit is near 3.3%.
Tau fil binding: binds recombinant human tau filaments. P10636. recombinant tau filaments, thioflavin S fluorescence, 15 h; filaments grown with octadecylsulfate alongside compound. Potency, µM (doses to about 57.1 µM). actives 2% (n = 71,000). AID 596;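 note: actives lower thioflavin S fluorescence by blocking filaments or displacing dye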
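Quantitative HTS: thioflavine S signal from ODS-induced tau filaments, excited at 450 nm, emission 510 nm. Conditions: 1 uM tau, 30 uM ODS, 15 h at 37 C, pH 7.4.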
TsaE inh: inhibitors of E. coli YjeE (TsaE); P0AF67; purified YjeE enzyme, qHTS inhibition assay; Potency, µM; actives 0.05% (n = 71,000); AID 605
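Purified YjeE (10 uM) with BODIPY Texas Red-labeled ADP probe (2 uM); compounds pin-transferred, 15 min at room temperature. Binding inhibition read as decreased fluorescence polarization; ADP titration as control.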
DNA Pol III inh: DNA polymerase III holoenzyme inhibition. reconstituted DNA polymerase III holoenzyme replication, biochemical. Potency, µM (doses to about 57.1 µM). actives 0.25% (n = 71,000). AID 603
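Reconstituted *E. coli* holoenzyme (0.35 nM Pol III, 1 nM beta, 154 nM SSB, 2 nM primase) was preincubated with compound for 15 min at RT. Synthesis on 1.4 nM ssM13Gori ran 35 min, then was stopped with PicoGreen/EDTA and read as dsDNA fluorescence.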
ALOX15 inhib: inhibitors of human 15-lipoxygenase (ALOX15). actives 1.4% (n = 74,000). Potency, µM (top dose mostly 57.1 µM), hits mostly inhibitors. P16050. purified 15hLO-1, xylenol orange hydroperoxide absorbance; note: nearly all actives have a fitted effect of over 55% in size
Target sequence (P16050 whole entry, looked up): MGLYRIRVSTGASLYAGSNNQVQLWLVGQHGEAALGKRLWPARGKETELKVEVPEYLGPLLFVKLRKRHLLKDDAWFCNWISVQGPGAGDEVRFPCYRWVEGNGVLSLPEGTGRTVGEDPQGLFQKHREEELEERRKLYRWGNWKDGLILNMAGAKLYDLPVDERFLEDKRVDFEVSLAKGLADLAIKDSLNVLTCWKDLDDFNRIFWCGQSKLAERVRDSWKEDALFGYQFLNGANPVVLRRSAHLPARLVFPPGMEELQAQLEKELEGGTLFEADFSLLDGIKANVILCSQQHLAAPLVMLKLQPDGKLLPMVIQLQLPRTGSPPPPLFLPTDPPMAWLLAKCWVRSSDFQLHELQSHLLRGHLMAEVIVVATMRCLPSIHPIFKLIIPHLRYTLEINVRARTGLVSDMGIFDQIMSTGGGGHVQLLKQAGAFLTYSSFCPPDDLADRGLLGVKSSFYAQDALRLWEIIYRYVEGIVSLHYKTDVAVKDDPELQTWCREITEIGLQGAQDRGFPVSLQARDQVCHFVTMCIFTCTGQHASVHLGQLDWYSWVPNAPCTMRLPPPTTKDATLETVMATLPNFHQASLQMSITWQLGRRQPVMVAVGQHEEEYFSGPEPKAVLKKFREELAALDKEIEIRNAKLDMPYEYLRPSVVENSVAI
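Inhibition is scored from a chromogenic endpoint. After 15 min enzyme-compound contact, arachidonic acid (50 uM final) reacts 6 min with 40 nM 15hLO-1 at room temperature, then Fe-XO reagent is added for 30 min and absorbance ratio recorded.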
Hsp90 Hop PPI: changes Hsp90-Hop TPR2A binding signal, up or down | AlphaScreen TPR2A-His6 binding biotin-Hsp90 C-terminal peptide | Potency, µM (doses to about 57 µM) | actives 0.44% (n = 71,000) | AID 595; active = well fitted curve in either direction with a large enough effect; inconclusive = small, poorly fitted or top-dose-only effect, or another doubt
Of the large screens only hits and unclear results are named; the others gave an inactive call; ! = repeats disagree. Unless noted, calls come from the whole dose curve; as a rule, active = well fitted curve in the direction sought with a large enough effect; inconclusive = small, poorly fitted or top-dose-only effect, or another doubt; inactive = no such curve, though single readings can be large; an effect the other way counts as inactive or inconclusive.

Nc1ccccc1C#Cc1ccccc1	Tau fil binding inconclusive (no result: ALOX15 inhib)
CCCCCCCCCC(=O)N[C@@H](CN1CCOCC1)[C@@H](O)c1ccccc1	none
c1cncc(CNc2cc(-c3ccoc3)ncn2)c1	ALOX15 inhib 25.1µM, Hsp90 Hop PPI inconclusive
Cc1ccc2c(c1)-c1c(ssc1=S)C(C)(C)N2C(=O)CSc1nncn1C	Tau fil binding 7.9µM, ALOX15 inhib 16µM
O=c1c(-c2cc(F)cc(F)c2)nc2cncnc2n1Cc1ccc(F)cc1	Tau fil binding inconclusive, ALOX15 inhib 7.9µM
N#CC1=C(N)SC(N)=C(C#N)C1CCC1CCCCC1	ALOX15 inhib 16µM
CC1=C(/C=C\C(=O)O)C(C)(C)CCC1	none
Cc1cc(C(=O)CSc2nc3ccc(Cl)cc3[nH]2)c(C)n1C	ALOX15 inhib 25µM
COc1ccc(Nc2ccnc3ccccc23)cc1	Tau fil binding 7.94µM
CC1(C)Cc2c(C#N)c(OCC(=O)c3ccc(Cl)cc3)nc(-c3ccco3)c2CO1	none
N#CC(=NCCO)C1=C(O)c2ccccc2C1=O	none
Cc1cc(C)n2nc3ccccc3c2n1	none
S=C(S)NCCN1CCNCC1	none
Cc1cccc2cccnc12	none
CC1=C(CC[C@H](C)CO)O[C@@H]2C[C@@H]3[C@H]4CC[C@H]5C[C@@H](O)CC[C@]5(C)[C@@H]4CC(=O)[C@@]3(C)[C@@H]12	none
CC1=CC(C)(C)N2C(=O)C3(C(C#N)=C(N)Oc4cc(O)ccc43)c3cccc1c32 (stereo not drawn)	Tau fil binding 4µM
CCCCN(CC)CCNS(=O)(=O)c1cccc2cccnc12	ALOX15 inhib inconclusive
O=c1c(-c2ccc(F)cc2)nc2cncnc2n1Cc1ccccc1	none
COc1ccc2[nH]c3c(=O)n(CCCCC(=O)NCCN4CCCC4)c(=S)[nH]c3c2c1	ALOX15 inhib 10µM
O=C(Nc1ccc(Br)cn1)c1ccc2nccnc2c1	Tau fil binding 16µM
COc1ccc(OC)c(N2C(=O)C(Cl)=C(N3CCCCC3)C2=O)c1	none
Cc1cc(S(=O)(=O)Nc2ccccc2C)ccc1F	none
COc1ccc(C2/C(=C(/O)c3ccccc3)C(=O)C(=O)N2CCO)cc1 (stereo not drawn)	none (no result: Tau fil binding, TsaE inh, DNA Pol III inh, Hsp90 Hop PPI)
CCN(CC)c1ccc2c(Cl)c(Br)c(=O)oc2c1	TsaE inh inconclusive, ALOX15 inhib inconclusive, Hsp90 Hop PPI 25µM
Cc1noc(C)c1C(=O)Nc1c(F)cc(F)cc1Br	none
Clc1ccc2[nH]c3c(c2c1)CCc1cn[nH]c1-3	Tau fil binding 16µM, ALOX15 inhib inconclusive
COc1nccc(Nc2ccccc2)c1C#N	none
Nc1cnn([C@@H]2O[C@H](CO)[C@@H](O)[C@H]2O)c(=O)n1	none
O=C1C(SCCO)=C(SCCO)C(=O)c2ccccc21	Tau fil binding 5µM!, DNA Pol III inh 32µM!, Hsp90 Hop PPI inconclusive
CCCCCn1c(-c2ccco2)nc2nc3ccccc3nc21	Tau fil binding 13µM, ALOX15 inhib inconclusive
O=C(COc1ccccc1)Nn1cnc2ccccc21	ALOX15 inhib 12.6µM
COc1ccc(N/C(C)=C2/C(=O)C(=O)N(CCO)C2c2ccc(Br)cc2)cc1 (stereo not drawn)	Tau fil binding 15.8µM
O=c1nc2s/c(=C\c3ccco3)c(=O)n2nc1Cc1ccc(F)cc1	Tau fil binding inconclusive, DNA Pol III inh 16µM, ALOX15 inhib inconclusive, Hsp90 Hop PPI inconclusive
CCNc1ncc2nc(CCc3ccccc3)c(=O)n(C)c2n1	ALOX15 inhib 25µM
CN(C)CCCN1c2ccccc2Sc2cnccc21	none
COc1nc(Nc2cccc(C)c2)nc(N2CCCCC2)n1	ALOX15 inhib 4µM
CC1(C)Cc2c(C#N)c(N3CCCC3)nc(-c3ccco3)c2CO1	Hsp90 Hop PPI 25µM
C[C@](O)(c1ccccc1)c1nccc2ccccc12	none
C[C@H](c1ccccc1)N1C(=O)[C@H]2[C@@H]3[C@H](O)[C@H](O)CC(=O)[C@H]3CC[C@H]2C1=O	none (no result: Tau fil binding, TsaE inh, DNA Pol III inh, Hsp90 Hop PPI)
N#CC(=C(/N)Sc1ccccc1N)/C(C#N)=C(/N)Sc1ccccc1N	Tau fil binding inconclusive, ALOX15 inhib 13µM!
C/C(=N/NS(=O)(=O)c1ccc(C)cc1)P(=O)(O)O	none
CCCn1c(-c2ccc(F)cc2)nc2c(NCCCN3CCCCC3C)nc(C)nc21 (stereo not drawn)	none
O=C(Nc1ccccc1)c1ccc(Cc2nc3ccccc3[nH]2)cc1	none (no result: Tau fil binding, TsaE inh, DNA Pol III inh, Hsp90 Hop PPI)
O=C1CC(=O)N(Cc2ccco2)C(=O)N1	DNA Pol III inh 16µM
O=C(c1cccc(F)c1)N1CCC2(CC1)CCN(c1cccc(-c3ccccc3)c1)CC2	Tau fil binding 25.1µM
CCOC(=O)NC1(Nc2ccc(Cl)cn2)Oc2ccccc2O1	ALOX15 inhib 25µM
CCC(=O)Nc1ccc(C(=O)Nc2ccc3c(c2)OCO3)cc1	none
O=S(=O)(NCCN1CCCC1)c1cccc2cccnc12	Tau fil binding inconclusive, ALOX15 inhib 10µM
O=C1CCCC/C1=C\Nc1ccc(Cl)cn1	none
COc1cc(NC(=O)C2CCCCN2)ccc1OCC(C)C (stereo not drawn)	none
COc1ccc(OC)c(-c2ccccc2/C=N/NS(=O)(=O)c2ccc(C)cc2)c1	none (no result: Tau fil binding, TsaE inh, DNA Pol III inh, Hsp90 Hop PPI)
Cn1c(=O)c(-c2cc(F)cc(F)c2)nc2cnc(Nc3ccccc3)nc21	Tau fil binding 6.3µM
CCOC(=O)c1c(NC(=O)CN2CCOCC2)sc2c1CCCC2	ALOX15 inhib 25.1µM, Hsp90 Hop PPI inconclusive
CSc1ccc2c(c1)N(CCCN(C)C)c1ccccc1S2	Tau fil binding 3.16µM
Cc1ccccc1-c1ccc(Nc2ccc(N3CCOCC3)cc2)nn1	Tau fil binding 15.8µM
C/C(=N/O)c1ccc2cc(Br)c3ccccc3c2c1	none
COCCNC(=O)c1ccc(Cc2nc3ccccc3[nH]2)cc1	none (no result: Tau fil binding, TsaE inh, DNA Pol III inh, Hsp90 Hop PPI)
O=c1c(-c2ccc(F)c(F)c2)nc2cncnc2n1Cc1ccccc1	Tau fil binding 13µM
CO[C@H]1COC(=O)[C@@H](C)COC(=O)[C@H](C)NC(=O)C/C=C\[C@H]1C	none (no result: Tau fil binding, TsaE inh, DNA Pol III inh, Hsp90 Hop PPI)
O=C(c1ccc(Cc2nc3ccccc3[nH]2)cc1)N1CCCCC1	none (no result: Tau fil binding, TsaE inh, DNA Pol III inh, Hsp90 Hop PPI)
CCSc1ccc2c(c1)N(CCCN1CCN(C)CC1)c1ccccc1S2	Tau fil binding 3.98µM
COc1cc2c(cc1NCc1ccccn1)oc1ccccc12	Tau fil binding 31.6µM, ALOX15 inhib inconclusive, Hsp90 Hop PPI inconclusive
O=C(O)c1cc(S(=O)(=O)Nc2cccc(Cl)c2)ccc1O	none (no result: Tau fil binding, TsaE inh, DNA Pol III inh, Hsp90 Hop PPI)
CCOC(=O)c1c(-c2ccc(C)o2)csc1N	ALOX15 inhib 1.58µM, Hsp90 Hop PPI inconclusive
COc1cccc(Cn2c(=O)c(-c3cc(F)cc(F)c3)nc3cncnc32)c1	Tau fil binding 13µM
Cc1cccc(CN(C)CCc2ccccn2)c1	none
CCCCN(CC)S(=O)(=O)c1cccc2cccnc12	none
NC(=O)c1cc(N)ccc1N1CCCC1	Tau fil binding 15.8µM, ALOX15 inhib inconclusive
CCCCOc1ccc(-c2c(C#N)c(N)nc(SCC(N)=O)c2C#N)cc1	TsaE inh inconclusive, ALOX15 inhib inconclusive
